Results from PubChem BioAssay (NCI).
This is part of a sample that, as a whole, favours compounds with a hit. Of some 83,000 tested, about 20% had one in any assay.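 48-hour exposure, single concentration, 96-well plates; percent growth endpoint where 0 means no net growth. Active: below 10.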 Active and inactive are the calls of the source.

Tested on: TK-10 renal
Assay: NCI-60 one-dose screen, 48 h (100 = growth as untreated, 0 = no growth, -100 = all killed)
Conditions: 10 µM unless noted

| SMILES | growth |
| --- | --- |
| O=C(Cc1ccc(-c2ccc(OCCN3CCOCC3)cc2)cn1)NCc1ccccc1 | 40.3% (inactive) |
| COc1ccc(F)c(F)c1C(=O)c1cnc(NC2CCN(S(C)(=O)=O)CC2)nc1N | -7.34% (active) |
| CCOc1ccc(N=C(C)Nc2ccc(OCC)cc2)cc1 | 108% (inactive) |
| C[C@@H]1COC(Nc2ccc3ncnc(Nc4ccc(OCc5nccs5)c(Cl)c4)c3c2)=N1 | 20.4% (inactive) |
| CCCCCC(=O)OCc1ccc(Cl)c(Cl)c1 | 104% (inactive) |
| C=CC(=O)Nc1cccc(Oc2nc(Nc3ccc(N4CCN(C)CC4)cc3)nc3ccsc23)c1 | -79% (active) |
| C1=C\COCc2cc(ccc2OCCN2CCCC2)Nc2nccc(n2)-c2cccc(c2)COC/1 | 55.3% (inactive) |
| FC(F)c1nc2ccccc2n1-c1nc(N2CCOCC2)nc(N2CCOCC2)n1 | -27.9% (active) |
| Cc1cnc(Nc2ccc(OCCN3CCCC3)cc2)nc1Nc1cccc(S(=O)(=O)NC(C)(C)C)c1 | -40% (active) |
| C=CC(=O)Nc1cc2c(Nc3ccc(F)c(Cl)c3)ncnc2cc1OCCCN1CCOCC1 | -6.01% (active) |
| COc1cc2c(cc1OCCCN1Cc3ccc(OCCCCC(=O)N4CCC(CCN5CCCC5)CC4)cc3C1)N=C(N)C21CCCC1 | 99.3% (inactive) |
| COc1cc(Nc2ncc(F)c(Nc3ccc4c(n3)N(COP(=O)(O)O)C(=O)C(C)(C)O4)n2)cc(OC)c1OC | -43.8% (active) |
| CNC(=O)c1cc(Oc2cccc3nc(Nc4ccc(Cl)c(F)c4)ccc23)ccn1 | 54.1% (inactive) |
| C[C@@H](Oc1cc(C(=O)Nc2ccc(C(=O)N3CCN(C)CC3)cc2)nnc1N)c1c(Cl)ccc(F)c1Cl | 79.4% (inactive) |
| NC1(c2ccc(-c3nc4ccn5c(=O)[nH]nc5c4cc3-c3ccccc3)cc2)CCC1 | 44.3% (inactive) |
| C=CC(=O)N1CCC[C@@H](n2nc(-c3ccc(Oc4ccccc4)cc3)c3c(N)ncnc32)C1 | -8.56% (active) |

| SMILES | growth |
| --- | --- |
| Cn1ccnc1C(=O)/C=C/c1ccc(CC(=O)Nc2ccc(C(F)(F)F)cc2)cc1 | 32.6% (inactive) |
| CCNC(=O)Nc1nc2ccc(Oc3ccnc(C(=O)NC)c3)cc2s1 | 86.5% (inactive) |
| O=C(Cn1cncn1)Nc1ccc(-c2nc3ccccc3s2)cc1 | 106% (inactive) |
| Cc1ccc(NC(=O)Nc2ccc(Nc3ncnc4sc5c(c34)CCOC5)cc2)cc1Cl | 103% (inactive) |
| Cc1cc2c(F)c(Oc3ncnn4cc(OC[C@@H](C)OC(=O)[C@H](C)N)c(C)c34)ccc2[nH]1 | 35.6% (inactive) |
| CC(C)(C)c1nc(-c2cccc(NS(=O)(=O)c3c(F)cccc3F)c2F)c(-c2ccnc(N)n2)s1 | 65.2% (inactive) |
| COC(=O)Nc1nc2ccc(C(=O)c3ccc(N(C)C4COC4)cc3)cc2[nH]1 | 66% (inactive) |
| CO[C@H]1C[C@@H]2CC[C@@H](C)[C@@](O)(O2)C(=O)C(=O)N2CCCC[C@H]2C(=O)O[C@H]([C@H](C)C[C@@H]2CC[C@@H](OC(=O)C(C)(CO)CO)[C@H](OC)C2)CC(=O)[C@H](C)/C=C(\C)[C@@H](O)[C@@H](OC)C(=O)[C@H](C)C[C@H](C)\C=C/C=C/C=C/1C | 26.1% (inactive) |
| CO[C@@H](C)Cn1c(=O)n(C)c2cnc3ccc(-c4cncc(C(C)(C)O)c4)cc3c21 | -49.6% (active) |
| NC1=Nc2cc(OCCCN3Cc4ccccc4C3)c(OCC3CC3)cc2C12CCCC2 | 78.4% (inactive) |
| COc1cc2c(Oc3ccc(NC(=O)C4(C(=O)Nc5ccc(F)cc5)CC4)cc3F)ccnc2cc1OCCCN1CCOCC1 | -5.46% (active) |
| Cc1c(NC(=O)OC[C@@H]2COCCN2)cn2ncnc(Nc3ccc4c(cnn4Cc4cccc(F)c4)c3)c12 | -7.43% (active) |
| Cc1nc(NC(=O)N2CCC[C@H]2C(N)=O)sc1-c1ccnc(C(C)(C)C(F)(F)F)c1 | 13.3% (inactive) |
| COc1cc(NCCCN)c2ncccc2c1 | 84.8% (inactive) |
| Cc1cc(Nc2ncc(Cl)c(Nc3ccccc3S(=O)(=O)C(C)C)n2)c(OC(C)C)cc1C1CCNCC1 | -96.1% (active) |

Tested on: ACHN renal
Assay: as above
Conditions: 10 µM unless noted

| SMILES | growth |
| --- | --- |
| O=C1C=CC2(NN=C(c3ccccc3)N2c2ccc(Cl)cc2)c2cccc(O)c21 (stereo not given) | 61.1% (inactive) |
| CNC(=O)c1ccc(Nc2ncc(C(F)(F)F)c(NCc3nccnc3N(C)S(C)(=O)=O)n2)cc1 | 3.54% (active) |
| CN(C)C/C=C/C(=O)Nc1cc2c(Nc3ccc(F)c(Cl)c3)ncnc2cc1O[C@H]1CCOC1 | -84.9% (active) |
| COc1cc(Nc2c(C#N)cnc3cc(OCCCN4CCN(C)CC4)c(OC)cc23)c(Cl)cc1Cl | 27.3% (inactive) |
| Cc1oc2c(C(=O)N/N=C\c3ccc(O)cc3O)c[nH]c2c1C | -7.76% (active) |
| COc1c(OCCCN2CCOCC2)ccc2c3n(c(=NC(=O)c4cnc(N)nc4)nc12)CCN3 | 8.09% (active) |
| c1cn2cc(-c3ccc4cn[nH]c4c3)nc(Nc3ccc(N4CCOCC4)cc3)c2n1 | 39% (inactive) |
| CN1CCN(CCOc2cc(OC3CCOCC3)c3c(Nc4c(Cl)ccc5c4OCO5)ncnc3c2)CC1 | 12.5% (inactive) |
| O=C(Cc1ccc(-c2ccc(OCCN3CCOCC3)cc2)cn1)NCc1ccccc1 | 22.1% (inactive) |
| COc1ccc(F)c(F)c1C(=O)c1cnc(NC2CCN(S(C)(=O)=O)CC2)nc1N | 5.94% (active) |
| CCOc1ccc(N=C(C)Nc2ccc(OCC)cc2)cc1 | 99.5% (inactive) |
| C[C@@H]1COC(Nc2ccc3ncnc(Nc4ccc(OCc5nccs5)c(Cl)c4)c3c2)=N1 | 23.3% (inactive) |
| CCCCCC(=O)OCc1ccc(Cl)c(Cl)c1 | 107% (inactive) |
| C=CC(=O)Nc1cccc(Oc2nc(Nc3ccc(N4CCN(C)CC4)cc3)nc3ccsc23)c1 | -96.6% (active) |
| C1=C\COCc2cc(ccc2OCCN2CCCC2)Nc2nccc(n2)-c2cccc(c2)COC/1 | 3.85% (active) |
| FC(F)c1nc2ccccc2n1-c1nc(N2CCOCC2)nc(N2CCOCC2)n1 | -8.61% (active) |
| Cc1cnc(Nc2ccc(OCCN3CCCC3)cc2)nc1Nc1cccc(S(=O)(=O)NC(C)(C)C)c1 | -40.8% (active) |
| C=CC(=O)Nc1cc2c(Nc3ccc(F)c(Cl)c3)ncnc2cc1OCCCN1CCOCC1 | 2.82% (active) |
| COc1cc2c(cc1OCCCN1Cc3ccc(OCCCCC(=O)N4CCC(CCN5CCCC5)CC4)cc3C1)N=C(N)C21CCCC1 | 110% (inactive) |
| COc1cc(Nc2ncc(F)c(Nc3ccc4c(n3)N(COP(=O)(O)O)C(=O)C(C)(C)O4)n2)cc(OC)c1OC | 6.43% (active) |

| SMILES | growth |
| --- | --- |
| CNC(=O)c1cc(Oc2cccc3nc(Nc4ccc(Cl)c(F)c4)ccc23)ccn1 | 38.5% (inactive) |
| C[C@@H](Oc1cc(C(=O)Nc2ccc(C(=O)N3CCN(C)CC3)cc2)nnc1N)c1c(Cl)ccc(F)c1Cl | 91.8% (inactive) |
| NC1(c2ccc(-c3nc4ccn5c(=O)[nH]nc5c4cc3-c3ccccc3)cc2)CCC1 | 36.2% (inactive) |
| C=CC(=O)N1CCC[C@@H](n2nc(-c3ccc(Oc4ccccc4)cc3)c3c(N)ncnc32)C1 | 23.5% (inactive) |
| Cn1ccnc1C(=O)/C=C/c1ccc(CC(=O)Nc2ccc(C(F)(F)F)cc2)cc1 | 27.9% (inactive) |
| CCNC(=O)Nc1nc2ccc(Oc3ccnc(C(=O)NC)c3)cc2s1 | 96.4% (inactive) |
| O=C(Cn1cncn1)Nc1ccc(-c2nc3ccccc3s2)cc1 | 110% (inactive) |
| Cc1ccc(NC(=O)Nc2ccc(Nc3ncnc4sc5c(c34)CCOC5)cc2)cc1Cl | 94.6% (inactive) |
| Cc1cc2c(F)c(Oc3ncnn4cc(OC[C@@H](C)OC(=O)[C@H](C)N)c(C)c34)ccc2[nH]1 | 46.8% (inactive) |
| CC(C)(C)c1nc(-c2cccc(NS(=O)(=O)c3c(F)cccc3F)c2F)c(-c2ccnc(N)n2)s1 | 59.3% (inactive) |
| COC(=O)Nc1nc2ccc(C(=O)c3ccc(N(C)C4COC4)cc3)cc2[nH]1 | 39% (inactive) |
| CO[C@H]1C[C@@H]2CC[C@@H](C)[C@@](O)(O2)C(=O)C(=O)N2CCCC[C@H]2C(=O)O[C@H]([C@H](C)C[C@@H]2CC[C@@H](OC(=O)C(C)(CO)CO)[C@H](OC)C2)CC(=O)[C@H](C)/C=C(\C)[C@@H](O)[C@@H](OC)C(=O)[C@H](C)C[C@H](C)\C=C/C=C/C=C/1C | 32.6% (inactive) |
| CO[C@@H](C)Cn1c(=O)n(C)c2cnc3ccc(-c4cncc(C(C)(C)O)c4)cc3c21 | 3.66% (active) |
| NC1=Nc2cc(OCCCN3Cc4ccccc4C3)c(OCC3CC3)cc2C12CCCC2 | 83.1% (inactive) |
| COc1cc2c(Oc3ccc(NC(=O)C4(C(=O)Nc5ccc(F)cc5)CC4)cc3F)ccnc2cc1OCCCN1CCOCC1 | -4.14% (active) |
| Cc1c(NC(=O)OC[C@@H]2COCCN2)cn2ncnc(Nc3ccc4c(cnn4Cc4cccc(F)c4)c3)c12 | -0.373% (active) |
| Cc1nc(NC(=O)N2CCC[C@H]2C(N)=O)sc1-c1ccnc(C(C)(C)C(F)(F)F)c1 | 36.9% (inactive) |
| COc1cc(NCCCN)c2ncccc2c1 | 97.2% (inactive) |
| Cc1cc(Nc2ncc(Cl)c(Nc3ccccc3S(=O)(=O)C(C)C)n2)c(OC(C)C)cc1C1CCNCC1 | -100% (active) |
